# Reference: the supplement of paper PMC10127200
# Counter-ions that a name gives are not always drawn.
# What was measured:
# Experiment in all cases: Euclidean distance of Cell Painting phenotypic profile (signed KS, 77 features) to DMSO centroid (dimensionless distance); 5 or 10 uM (library dependent); higher = stronger phenotypic change vs DMSO (phenoactivity)
# Conditions in all cases: 48 h
# 786-O = system: 786-O
# Procedure, shortened: (§1)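 Stained cells were imaged confocally at 20X with 9 fields per well, after 48 h of exposure to library compounds at 10 or 5 uM (set by library; 0.1% DMSO final). The cells were five cancer lines and a healthy fibroblast line. From the images, Harmony extracted 77 features, each expressed as a signed Kolmogorov-Smirnov statistic relative to same-plate vehicle wells. Phenoactivity is measured as Euclidean distance to the median vehicle profile, using plate-position-corrected, correlation-weighted profiles averaged across replicates at the top dose.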
# A549 = system: A549
# Procedure, shortened: as §1
# DU145 = system: DU145
# Procedure, shortened: as §1
# FB = system: FB
# Procedure, shortened: as §1
# HEPG2 = system: HEPG2
# Procedure, shortened: as §1
# OVCAR4 = system: OVCAR4
# Procedure, shortened: as §1
Compound,Euclidean distance (786-O),Euclidean distance (A549),Euclidean distance (DU145),Euclidean distance (FB),Euclidean distance (HEPG2),Euclidean distance (OVCAR4)
CN(C)CC[C@H](CSc1ccccc1)Nc1ccc(S(=O)(=O)NC(=O)c2ccc(N3CCN(Cc4ccccc4-c4ccc(Cl)cc4)CC3)cc2)cc1[N+](=O)[O-],0.812,2.83,1.36,0.853,0.522,1.01
N=C(N)NC(=O)c1nc(Cl)c(N)nc1N [Amiloride HCl dihydrate],1.53,1.27,1.11,1.58,0.663,1.28
CCN1CC(CCN2CCOCC2)C(c2ccccc2)(c2ccccc2)C1=O (centres undefined) [Doxapram HCl],0.672,0.512,0.481,0.699,0.498,0.962
Cc1cn([C@H]2C[C@H](N=[N+]=[N-])[C@@H](CO)O2)c(=O)[nH]c1=O [Zidovudine],1.52,0.708,1.19,1.2,1.54,0.957
Oc1ccc(O)cc1 [Hydroquinone],1.49,1.06,1.21,1.36,1.04,1.09
Cc1coc2c1C(=O)C(=O)c1c-2ccc2c(C)cccc12 [Tanshinone I],1.41,0.593,1.07,1.35,1.25,1.18
CCC(=O)Nc1cccc(Oc2nc(Nc3ccc(N4CCN(C)CC4)cc3OC)ncc2Cl)c1,1.62,1.63,0.903,1.15,1.61,1.26
Cc1[nH]cnc1CN1CCc2c(c3ccccc3n2C)C1=O [Alosetron Hydrochloride],1.67,0.744,0.859,0.731,0.664,1.33
NC(=O)/C(=C/n1cnc(-c2cc(C(F)(F)F)cc(C(F)(F)F)c2)n1)c1cncnc1 [Eltanexor (KPT-8602)],2.1,3.48,2.69,4.12,2.35,3.66
CN1CCN(CCCN2c3ccccc3Sc3ccc(C(F)(F)F)cc32)CC1 [Trifluoperazine 2HCl],2.52,2.25,1.58,2.19,3.04,1.8
Cc1cn(-c2cc(NC(=O)c3ccc(C)c(Nc4nccc(-c5cnccn5)n4)c3)cc(C(F)(F)F)c2)cn1 [Radotinib],1.61,1.33,1.78,1.12,0.843,1.17
CO/N=C(\C(=O)N[C@@H]1C(=O)N2C(C(=O)O)=C(COC(C)=O)CS[C@H]12)c1csc(N)n1 [Cefotaxime sodium],1.09,0.485,0.877,0.644,0.409,0.706
CNC(=O)CN(CCN(CCN(CC(=O)[O-])CC(=O)NC)CC(=O)[O-])CC(=O)[O-].O.[Gd+3] [Gadodiamide Hydrate],1.58,0.803,1.3,1.38,0.469,0.986
COc1cc(C(=O)NCc2ccc(OCCN(C)C)cc2)cc(OC)c1OC [Tribenzagan Hydrochloride],1.18,1.99,1.05,1.12,1.07,1.09
CN1CC[C@H](c2c(O)cc(O)c3c(=O)cc(-c4ccccc4Cl)oc23)[C@H](O)C1 [Flavopiridol HCl],3.1,3.15,3.43,3.29,2.41,3.45
COc1cc(C2Oc3cc([C@H]4Oc5cc(O)cc(O)c5C(=O)[C@@H]4O)ccc3OC2CO)ccc1O (some centres undefined) [Silibinin],0.696,1.28,0.646,0.713,0.547,0.847
CC(C)=CCC/C(C)=C/CC/C(C)=C/CCC(=O)OC/C=C(\C)CCC=C(C)C [Gefarnate],0.868,0.898,0.637,1.09,0.64,0.606
COc1ccc(S(=O)(=O)Nc2cccnc2Nc2ccc(O)cc2)cc1,2.73,2.61,3.18,2.99,3.33,3.12
CCCCCCNC(=O)n1cc(F)c(=O)[nH]c1=O [Carmofur],2.44,2.89,1.27,2.91,2.49,2.82
O=C(Cn1ccnc1[N+](=O)[O-])NCc1ccccc1 [Benznidazole],1.16,1.1,1.58,1.03,0.581,1.14
Oc1cc(O)cc(/C=C/c2ccc(O)c(O)c2)c1 [Piceatannol],0.759,1.05,0.992,1.3,2.04,0.83
C[C@H](O)[C@H](O)[C@H]1CNc2[nH]c(N)nc(=O)c2N1 [Sapropterin Dihydrochloride],0.821,0.501,0.871,0.819,0.542,0.643
CN(Cc1cc(Br)cc(Br)c1N)C1CCCCC1 [Bromhexine],0.96,1.02,0.619,0.847,0.566,1.03
N#CC1(c2ccc(NC(=O)c3cccnc3NCc3ccncc3)cc2)CCCC1 [Apatinib],0.955,1.12,0.92,2.3,1.34,0.799
N=C(N)NC(=N)NCCc1ccccc1 [Phenformin HCl],1.03,1.71,1.14,1.15,1.56,0.844

Compound,Euclidean distance (786-O),Euclidean distance (A549),Euclidean distance (DU145),Euclidean distance (FB),Euclidean distance (HEPG2),Euclidean distance (OVCAR4)
COc1nc(C)nc(Cl)c1NC1=NCCN1 [Moxonidine],1.15,0.652,1.39,0.879,2.14,1.43
C/C(=C\C(=O)Nc1ccccc1C(=O)O)c1ccc2ccccc2c1,0.939,1.46,1.76,1.59,0.714,0.731
O=C(O)C(=O)O.[NH-][C@@H]1CCCC[C@H]1[NH-].[Pt+2] [Oxaliplatin],3.37,3.26,1.5,2.95,3.19,3.47
COc1cccc(N2CCN(C3=Nc4c(F)cccc4C(CC(=O)O)N3c3cc(C(F)(F)F)ccc3OC)CC2)c1 (centres undefined) [Letermovir(AIC246)],1.22,1.44,0.984,0.978,0.523,1.01
Cc1cc(NS(=O)(=O)c2ccc(N)cc2)no1 [Sulfamethoxazole],1.58,0.797,0.847,1.02,0.562,0.86
C[C@@H]1COCCN1c1cc(C2([S@](C)(=N)=O)CC2)nc(-c2cc[nH]c3nccc2-3)n1,2.52,2.73,2.21,3.12,2.29,2.88
O=C1CCc2cc(OCCCCc3nnnn3C3CCCCC3)ccc2N1 [Cilostazol],1.11,0.94,1.56,1.21,0.849,1.26
CCCCC1=NC2(CCCC2)C(=O)N1Cc1ccc(-c2ccccc2-c2nnn[nH]2)cc1 [Irbesartan],1.03,0.928,0.351,0.966,0.777,1.79
CC(C)N1CCN(Cc2cnc(-c3cc(-c4cccc5[nH]ccc45)cc4[nH]ncc34)o2)CC1,3.29,3.89,3.41,3.33,3.14,3.89
CC[C@H]1OC(=O)[C@H](C)[C@@H](O[C@H]2C[C@@](C)(OC)[C@@H](O)[C@H](C)O2)[C@H](C)[C@@H](O[C@@H]2O[C@H](C)C[C@H](N(C)C)[C@H]2O)[C@](C)(O)C[C@@H](C)C(=O)[C@H](C)[C@H]2OC(=O)O[C@@]21C [Erythromycin Cyclocarbonate],1.11,1.33,0.736,0.984,1.01,0.912
CN(C)c1ccc(O)c2c1C[C@H]1C[C@H]3[C@H](N(C)C)C(O)=C(C(N)=O)C(=O)[C@@]3(O)C(O)=C1C2=O [Minocycline HCl],1.46,1.38,1.2,1.33,0.637,1.14
O=C(O)c1ccc2nc(-c3cc(Cl)cc(Cl)c3)oc2c1 [Tafamidis],1.52,0.941,1.1,0.77,0.971,1.21
O=[N+]([O-])c1ccc(O)c2ncccc12 [Nitroxoline],2.71,2.74,1.76,1.94,1.71,2.24
CN(C(=O)c1c(O)c2ccccc2n(C)c1=O)c1ccccc1 [Roquinimex],0.929,0.796,1.13,1.32,0.76,0.974
CC(=O)Nc1ccc(CC(=O)O)cc1 [Actarit],1.12,0.862,0.902,1.09,0.464,0.872
CCOc1ccn(-c2ccc(F)cc2)c(=O)c1C(=O)Nc1ccc(Oc2ccnc(N)c2Cl)c(F)c1,1.2,3.4,1.66,2.27,1.66,2.55
CN(C)CCn1nnnc1SCC1=C(C(=O)O)N2C(=O)[C@@H](NC(=O)Cc3csc(N)n3)[C@H]2SC1 [Cefotiam hydrochloride],1.2,1.06,0.774,0.93,0.739,0.935
CCOC(=O)C1=C[C@]2(CC)CCCN3CCc4c(n1c1ccccc41)[C@@H]32 [Vinpocetine],1.12,0.68,0.699,0.994,0.98,1.81
COc1cc(N2CCC(N3CCN(C)CC3)CC2)ccc1Nc1ncc(Cl)c(Nc2ccccc2S(=O)(=O)C(C)C)n1,2.54,3.06,2.48,3.6,1.66,3.35
Cn1cc(C2=C(c3cccc(N)c3)C(=O)NC2=O)c2ccccc21,3.84,2.48,2.97,1.8,1.6,3.79
O=C1OC(OC(=O)c2cccnc2Nc2cccc(C(F)(F)F)c2)c2ccccc21 (centres undefined) [Talniflumate],0.81,0.859,0.922,0.783,0.818,1
O=C(NCCS(=O)(=O)c1ccc(C(F)(F)F)cn1)c1ccc(Cl)cc1,0.975,1.54,1.57,0.817,0.723,1.18
C=CC(=O)Nc1cccc(Nc2nc(Nc3ccc(Oc4ccnc(C(=O)NC)c4)cc3)ncc2F)c1,1.82,1.47,1.48,2.2,2.3,1.63
COc1cc2c(cc1Cc1cccc(Cl)c1F)c(=O)c(C(=O)O)cn2[C@H](CO)C(C)C [Elvitegravir (GS-9137. JTK-303)],1.44,2.36,1.33,0.872,0.582,1.76
